ST2 inh = blocks human ST2 binding to IL-33 | inhibition, % for hits at 17 µM | hit rate 2.3% among 78,000 | Q01638 | AlphaLISA ST2-Fc/biotin-IL-33 interaction, 1 h; in the data active means inhibition above about 30%
Target sequence (Q01638 whole entry, looked up): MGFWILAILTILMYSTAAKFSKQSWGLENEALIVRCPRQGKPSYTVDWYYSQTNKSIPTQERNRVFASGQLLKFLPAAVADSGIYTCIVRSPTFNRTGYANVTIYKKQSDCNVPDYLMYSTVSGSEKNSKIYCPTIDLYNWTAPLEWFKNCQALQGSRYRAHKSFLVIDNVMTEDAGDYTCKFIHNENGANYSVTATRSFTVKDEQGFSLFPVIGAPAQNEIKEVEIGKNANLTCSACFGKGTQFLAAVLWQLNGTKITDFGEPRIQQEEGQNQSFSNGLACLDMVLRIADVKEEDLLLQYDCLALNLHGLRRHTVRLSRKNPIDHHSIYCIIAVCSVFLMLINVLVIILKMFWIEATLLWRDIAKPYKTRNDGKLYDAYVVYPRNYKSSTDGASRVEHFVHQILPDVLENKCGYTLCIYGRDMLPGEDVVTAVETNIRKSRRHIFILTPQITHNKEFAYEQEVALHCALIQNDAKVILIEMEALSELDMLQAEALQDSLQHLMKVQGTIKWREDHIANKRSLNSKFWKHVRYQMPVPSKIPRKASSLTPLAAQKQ
* hit, by the source's call; i = inactive; ! = not active in a repeat. Shown is part of a subset that was picked to be rich in hits.

SMILES	ST2 inh
CC(Nc1ccc(Cl)cc1N)c1ccccc1 (centres undefined)	57.0%*
CCOc1ccc(C(=O)Nc2cccc(Cl)c2)cc1Br	i
Cc1ccc(S(=O)(=O)N2C/C(=C\c3ccccc3)c3c2cc([N+](=O)[O-])cc3[N+](=O)[O-])cc1	35.0%*
O=[N+]([O-])c1ccc(N2CCCC2)cc1N1CCOCC1	i
Cc1cccc(C(=O)Nc2c3c(nn2-c2ccc(C)cc2C)CSC3)c1	i
COc1ccc(NCc2ccc([N+](=O)[O-])s2)cc1OC	45.0%*
Cc1nc(-c2ccc(C(=O)N3CCCC3C(=O)NCc3ccccc3)cc2)no1 (centres undefined)	i
CC1=NN(c2ccc(Cl)c(Cl)c2)C(=O)/C1=C/c1cccs1	54.0%*
Cc1cc(=O)oc2c1c(-c1ccccc1)nn2-c1cccc(C(=O)O)c1	i
CN1CCN(C(=O)C2CNCCN2C(=O)c2ccc(Cl)cn2)CC1 (centres undefined)	i
COc1ccc(Br)cc1C1SCCN1S(=O)(=O)c1ccc(F)cc1 (centres undefined)	i
Cc1ccnc(NC(=O)C(C)(C)Oc2ccc(Cl)cc2)c1	i
CC1=C(C#N)C(=O)NC(=O)/C1=C\c1ccc(-c2cc(C)c(C)cc2[N+](=O)[O-])o1	34.0%*
CC(NC(=O)CN1C(=O)/C(=C\c2cccc(Cl)c2)Sc2ccccc21)c1ccccc1 (centres undefined)	i
CCC(C(=O)Nc1ccccc1NC(C)=O)c1ccccc1 (centres undefined)	i
O=C(Nc1ccc(N2CCOCC2)cc1)c1ccccc1	i
COc1ccc(CCNc2ncnc3sc(C(=O)NC[C@H]4C[C@@H]5C=C[C@H]4C5)c(C)c23)cc1OC	i
Cc1cc(Cl)nc(Cl)c1S(=O)(=O)NC1CCCCC1	i
CCOC(=O)C(C)(C)Sc1nc2c(c(=O)n1-c1ccc(Cl)cc1)SCC2	i
COC(=O)c1ccccc1Sc1c(-c2ccccc2)nc2sccn12	i
Cc1cc(O)cc(Oc2cc(C)c(CC(O)C(C)(C)O)c(O)c2)c1 (centres undefined)	i
O=C1Nc2ccccc2N(O)N1c1ccc([N+](=O)[O-])cc1	i
CC1=CC(C)(C)Nc2ccc(OC(=O)COc3ccc(Cl)cc3)cc21	i
O=C(Nc1ccccc1)Nc1cccc([N+](=O)[O-])c1	i
CC(=O)Nc1ccc(OCc2ccccc2)cc1	i
SMILES	ST2 inh
O=C(COc1nsnc1N1CCOCC1)Nc1ccc(OC(F)(F)F)cc1	i
Cc1ccc(-n2c(SC(C)C)nc3c(c2=O)SCC3)cc1	36.0%*!
O=C(Nc1ccccc1[N+](=O)[O-])C1C2CCCCC21 (centres undefined)	39.0%*
CN1CCN(c2nc3c(c(=O)n(C)c(=O)n3C)n2Cc2ccc(Cl)c(Cl)c2)CC1	i
Cc1cc([N+](=O)[O-])ccc1NC(NC(=O)c1cccs1)C(=O)c1ccccc1 (centres undefined)	35.0%*
Cc1ccc2oc(-c3ccc(NC(=O)c4cccnc4)cc3O)nc2c1	i
Cc1nn(C)c(C)c1CCc1nc(CC(C)C)nn1-c1ccccn1	i
C=CCN1C(=O)c2ccccc2Sc2ccc(C(=O)NC3CC3)cc21	i
COc1ccc(C(=O)NC2CCCc3nc(-c4ccccc4)ncc32)o1 (centres undefined)	i
Cc1ncnc(N2CCC(N3CCCC(C(=O)N4CCCC4)C3)CC2)c1C (centres undefined)	i
CC(=NCCc1c[nH]c2ccccc12)c1c(O)n(C)c(=O)[nH]c1=O	i
Cc1ccc(NC(=O)c2cccc(S(=O)(=O)Nc3cccc(C(=O)O)c3)c2)cc1	i
COc1ccccc1N1CCN([C@@H]2[C@H](O)[C@H](CO)O[C@@H]2CNC(=O)c2cccc(F)c2)CC1	i
CCOC(=O)c1nn(CCc2ccc(OC)cc2)c2c1CN(C(=O)c1cc(C)nc(C)n1)CC2	30.0%*
c1ccc2ncc(Cn3cnnc3)cc2c1	i
O=C1NC(=Nc2cccc([N+](=O)[O-])c2)SC1(CO)CO	i
Oc1c(C=NC2CCCCC2)[nH]c2ccc(Br)c(Cl)c12	45.0%*
COC(=O)[C@H]1CN(C(=O)c2cccnc2)CCN1C(C)=O	i
CSc1nc2c(sc3ccccc32)c(=O)n1Cc1ccco1	i
CC(=O)N1CCC(N2CC[C@H](c3nc4ccccc4s3)C2)CC1	i
COc1cc(N/C=C(/C#N)c2nc(-c3ccc(F)cc3)cs2)c(OC)cc1Cl	i
COC(=O)c1c(NC(=O)c2sc3ccccc3c2Cl)sc2c1CCN(C)C2	37.0%*
OCc1ccc(-c2nccn2CC2COc3ccccc3O2)o1 (centres undefined)	i
CCN(CC)c1ccc(NC(=O)CCN2C(=O)c3ccccc3C2=O)cc1	i
Cc1cc(C)n(-c2cccc(-c3nccn3C(C)c3ncnn3C)c2)n1 (centres undefined)	i
SMILES	ST2 inh
CC(C)=C1[C@H]2CC[C@@H]1C(C(=O)O)[C@@H]2C(=O)NCc1ccc(Cl)cc1 (some centres undefined)	i
Cc1ccc2nc(-c3ccc(N)cc3O)oc2c1	34.0%*
CC1=NN(c2ccccc2)C(=O)/C1=C\c1ccc(OCc2ccccc2)cc1	32.0%*
O=c1n(CCCn2cccc2)nc(C2CCNCC2)n1-c1ccccc1	30.0%*
COc1cc(C2CC(c3ccccc3O)=NN2)ccc1O (centres undefined)	32.0%*
CN(C)CCNc1ccc(Cl)cc1[N+](=O)[O-]	i
O=C(O)CCC(=O)N1N=C(c2ccccc2)CC1c1ccc(Cl)cc1 (centres undefined)	i
CN(CCC1CCOCC1)C(=O)CC1C(=O)NCCN1Cc1cccc2ccccc12 (centres undefined)	i
Cn1c(=NC(=O)c2ccc(S(=O)(=O)N3CCCC3)cc2)sc2cc(Cl)ccc21	i
NC1=NC(=O)/C(=C\c2ccc(-c3ccc(Cl)c([N+](=O)[O-])c3)o2)S1	40.0%*
CCOC(=O)C1CCCN(c2ncnc(N)c2[N+](=O)[O-])C1 (centres undefined)	i
COc1ccc(-n2cc3c([N+](=O)[O-])cc([N+](=O)[O-])cc3n2)cc1	i
Cc1cc(-c2c(-c3ccccc3)ncn2CCOc2nonc2C)n[nH]1	i
CCOc1ccc(CN2C(=O)CCC2(C)C(=O)NCCc2ccc(OC)c(OC)c2)cc1OC (centres undefined)	i
O=C(Nc1ccc(Oc2ccccc2)cc1)c1coc(=O)c2ccccc12	i
CCn1cnc2cc(NCc3ccc(C)cc3)ccc21	i
Nc1ccc(Nc2ccccc2)c(Cl)c1	44.0%*
CC12CN(C(=O)c3ccccc3Cl)CC(C)(CN(C(=O)c3ccccc3Cl)C1)C2=O	i
COc1ccc(OC)c(-c2c(C#N)c(N)nc(OC)c2C#N)c1	i
O=C1CC2(CCN(S(=O)(=O)c3ccc(-n4cccn4)cc3)CC2)CN1	i
COc1cc(/C=C2/SC(N3CCC(C)CC3)=NC2=O)cc(OC)c1OC	i
COc1ccc2oc(=Nc3ccc(C#N)cc3)c(C(=O)Nc3ccccc3)cc2c1	i
CCN(CCn1cccn1)Cc1cc(F)ccc1O	i
Cc1nc2c(c(N3CCCC3)n1)CCN(C(=O)CCc1cc(=O)[nH]o1)C2	i
COc1ccc(OC)c(NS(=O)(=O)c2ccc3c(c2)c(=O)n(C)c(=O)n3C)c1	i
CSC1=N/C(=C\c2cc3c(cc2Br)OCO3)C(=O)S1	i

Source: PubChem
